The values that follow come from PubChem BioAssay AID588852 (The Scripps Research Institute Molecular Screening Center, 2011).

SMILES strings stand for the structures. The campaign covered roughly 360,000 compounds. About 4,600 (1.3%) were called active. What follows is part of a selection rich in actives, with near analogues and random picks from the rest. Values without a mark were called inactive.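 The calls were made as follows: active = percent inhibition above its own plate's cutoff, namely the mean of that plate's compound wells plus 3 SD; inactive = the rest.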

Sequence of Muscarinic acetylcholine receptor M1 (Homo sapiens) (P11229 whole entry, looked up): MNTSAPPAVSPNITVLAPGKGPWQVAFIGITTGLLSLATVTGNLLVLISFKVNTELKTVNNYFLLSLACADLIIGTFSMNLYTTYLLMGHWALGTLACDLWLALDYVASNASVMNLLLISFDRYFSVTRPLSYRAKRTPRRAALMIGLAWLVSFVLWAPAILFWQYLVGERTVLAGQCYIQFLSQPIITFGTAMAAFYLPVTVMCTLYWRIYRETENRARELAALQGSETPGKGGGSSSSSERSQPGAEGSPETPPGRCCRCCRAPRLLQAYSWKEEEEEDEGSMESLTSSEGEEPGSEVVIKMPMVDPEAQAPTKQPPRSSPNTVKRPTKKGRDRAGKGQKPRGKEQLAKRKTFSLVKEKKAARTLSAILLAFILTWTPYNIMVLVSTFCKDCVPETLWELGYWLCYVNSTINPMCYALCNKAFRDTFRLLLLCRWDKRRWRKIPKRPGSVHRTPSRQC

The test has as its target Muscarinic acetylcholine receptor M1 (Homo sapiens) (UniProt P11229). Kind of test: human M1 muscarinic receptor antagonists, primary screen, CHO-K1 cells, Fluo-8 calcium fluorescence, 1536-well (AID 588852).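 Also: peak over basal fluorescence ratio during 140 s after agonist addition; 0% = ACh EC80 plus DMSO and 100% = DMSO alone without agonist.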 The settings on record: CHO-K1 hM1, Fluo-8 calcium fluorescence, ACh EC80 antagonist; at 3 µM; hits give high values.
Consider `Cc1cc(C)cc(OCC(=O)Nc2ccc(N3CCOCC3)cc2N2CCOCC2)c1`, for which the inhibition was 0.26%.

As for `CSCCC(c1nnnn1Cc1ccccc1)N1CCN(C/C=C/c2ccccc2)CC1` (stereo not given), the inhibition was -4.53%.

With `CN1OC[C@@H]2CN(C(=O)c3cccnc3)[C@H](c3ccc(N4CCCCC4)cc3)C[C@@H]21`, the inhibition is -0.12%.

In the case of `O=C(CC[C@H]1O[C@@H](n2ccc(=O)[nH]c2=O)[C@H](O)[C@@H]1O)N[C@H](Cc1ccccc1)C(=O)NCCCN1CCCC1=O`, the inhibition is -9.33%.

In the case of `CCNC(=S)NNC(=O)C1CCN(Cc2ccccc2)CC1`, the inhibition was -7.27%.

`CCC1Sc2ccc(S(=O)(=O)CCC(=O)NCc3cccs3)cc2NC1=O` (stereo not given): the inhibition is -5.05%.

`COC(=O)c1ccc(NC(=O)CSc2nnc(CNc3ccc(OC)cc3)n2C)cc1`: the inhibition is 64.6% (active).

With `CN(C)c1ccc(/C=C2\NC(=S)N(Cc3ccccc3)C2=O)cc1`, the inhibition was 68.3% (active).

On to `COc1ccc(Cl)cc1-c1cc(C(=O)Nc2cc(OC)c(OC)c(OC)c2)[nH]n1`, for which the inhibition was 0.33%.

Turning to `CCOC(=O)N1CCN(Cc2nnc(-c3ccccc3Cl)o2)CC1`, the inhibition was -15.1%.

In the case of `CC(OC(=O)c1ccc(NC(=O)CC#N)cc1)C(=O)Nc1ccc(S(=O)(=O)N2CCCC2)cc1` (stereo not given), the inhibition was 32.6%.

As for `CCCCNc1c(-c2cccc(Sc3ccc(OC)cc3)c2)nc2ccccn12`, the inhibition was 36.9% (active).

Regarding `CC(=O)c1c(C)[nH]c(C(=O)COC(=O)c2cccs2)c1C`, the inhibition is 10.1%.

For `O=C(CN1CCN(c2ccc(F)cc2)CC1)Nc1cccc(C(F)(F)F)c1`, the inhibition was -30.1%.

As to `CN(Cc1ccccc1)C(=O)c1ccc(COc2ccccc2)cc1`, the inhibition was -0.5%.

For `COc1ccc(C(=O)OCC(=O)NCCCc2ccccc2)cc1OC`, the inhibition is -14.8%.

For `Cc1ccccc1N1CCN(CCCOc2ccc3c(C)cc(=O)oc3c2)CC1`, the inhibition is 39.5% (active).

With `COc1ccccc1N1CCN(CC(=O)Nc2ccnn2C2CCCC2)CC1`, the inhibition is -12.8%.

Regarding `CC(NC(=O)Nc1ccccc1)c1ccccc1` (stereo not given), the inhibition was -2.37%.

Turning to `CC(C)NC(=O)NCCCCCCS(C)=O` (stereo not given), the inhibition is -12%.

Consider `CN(C)S(=O)(=O)N1CCC(Oc2cccc(C(=O)NCCCC3CCCC3)c2)CC1`, for which the inhibition was 26.7%.

`CC(C)CN(C(=O)c1ccc2c(c1)OCO2)C1CCS(=O)(=O)C1` (stereo not given): the inhibition is 6.67%.

`Cn1c(-c2ccc(C(F)(F)F)cc2)cc2onc(-c3ccccc3)c2c1=O`: the inhibition is 2.31%.

As to `Cc1nn(-c2ccccc2)nc1C(=O)OCC(=O)N1CCCCC1C` (stereo not given), the inhibition is 3.01%.

With `COc1ccccc1C(CNC(=O)c1cccc(S(=O)(=O)Nc2ccc(F)cc2)c1)N(C)C` (stereo not given), the inhibition is 100% (active).

In the case of `COC(=O)c1ccc(NC(=O)CSc2nnc(C3CC3)n2C)cc1`, the inhibition is -9.89%.

With `COc1ccc(C(C)(O)c2nc(-c3ccc(C)c(C)c3)cs2)cc1` (stereo not given), the inhibition is 6.49%.

Consider `Cc1cccc(-n2ncc3c(=O)[nH]c(SCC(=O)Nc4cc(C)on4)nc32)c1`, for which the inhibition was -7.77%.

Regarding `Cc1cccc(OCC(=O)OCC(=O)Nc2ccc(Cl)cn2)c1`, the inhibition was -3.17%.

On to `Cc1cc(=O)oc2c3c(cc(OCC(=O)NCC(O)c4ccccc4)c12)OC(C)(C)CC3` (stereo not given), for which the inhibition is -9.2%.

As for `Cc1nccn1-c1ccc(NC(=O)[C@H]2O[C@@H](n3cnc4c(N)ncnc43)[C@H](O)[C@@H]2O)cc1`, the inhibition was -16.5%.

`CCCC(=O)N1CCC1(C)C(=O)Nc1ccc(-n2cncn2)cc1` (stereo not given): the inhibition was -15.8%.

For the molecule `C=C1C(=O)[C@]23C[C@H]1CCC2[C@@]1(C)C(C[C@@H]3O)[C@](C)(C(=O)O)CC[C@@H]1O` (stereo not given in full), the inhibition was -14.8%.

For `Cc1nc2cc(NC(=O)Nc3cccc(F)c3)ccc2n1C`, the inhibition was -17.2%.

Regarding `Cc1ccccc1OCC(=O)Nc1ccc(N2CCN(C(=O)C(C)C)CC2)c(Cl)c1`, the inhibition is 34.5% (active).

As for `COCc1c(C(=O)N/N=C(\C)c2ccncc2)nnn1-c1nonc1N`, the inhibition was -10.9%.

On to `CN(C(=O)CN1C(=O)NC(C)(CCc2ccccc2)C1=O)c1ccccc1` (stereo not given), for which the inhibition is -11.9%.

With `Cc1nc2c(OCc3cccc(Cl)c3)cccn2c1N(C)CC1CC1`, the inhibition was 68.1% (active).

As to `CN(C)CC/C=C1\c2ccccc2CSc2ccccc21`, the inhibition was 96.1% (active).

On to `Cc1ccc(S(=O)(=O)N2CCN(C)CC2)cc1`, for which the inhibition is -16.6%.

For `CC(=O)Nc1cc(-c2ccccc2N(C)C)cn2c(-c3ccc(F)c(Cl)c3)cnc12`, the inhibition was -16.4%.

As to `O=S(=O)(c1cccs1)N1CCN(CCOc2ccccc2)CC1`, the inhibition is -13.2%.

Turning to `O=C(NNS(=O)(=O)c1ccc(Cl)cc1)C1CCN(Cc2ccccc2)CC1`, the inhibition was 57.4% (active).

Consider `C/C(=N\NC(=O)NC1CCCCC1)c1ccc(OC(F)F)cc1OC(F)F`, for which the inhibition is 3.51%.

As to `OCCC1CN(Cc2ccc3nsnc3c2)CCN1C1CCCC1` (stereo not given), the inhibition is 45.8% (active).

Regarding `CC(C)(C)S(=O)N1Cc2cc(C(=O)NCCCN3CCOCC3)nc(-c3cccc(-c4cc5ccccc5o4)c3)c2[C@H]1CCO` (stereo not given in full), the inhibition was -16.2%.

With `CN(CCO)C(=O)c1nc[nH]c1C(=O)N(C)Cc1ccccc1`, the inhibition was -4.9%.

For `C[C@H]1CN([C@@H](C)CO)C(=O)CCCn2cc(nn2)CO[C@@H]1CN(C)S(=O)(=O)c1cccc(C#N)c1`, the inhibition is -7.84%.

For the molecule `CC(C)(c1ccccc1)c1ccc(OCCN2CCCC2)cc1`, the inhibition is 8.05%.

`COc1cc2ccccc2cc1C(=O)Nc1ccc(S(=O)(=O)Nc2cc(C)on2)cc1`: the inhibition is 103% (active).

For the molecule `O=C(CCCCCn1c(=S)[nH]c2cc3c(cc2c1=O)OCO3)N1CCN(c2ccc(F)cc2)CC1`, the inhibition was -8.71%.

Regarding `COc1cccc(CN(C)CC(O)COC(c2ccccc2)c2ccccc2C)c1` (stereo not given), the inhibition was 16.4%.

Regarding `O=C(NC1CC1)C1=C[C@H](c2coc3ccccc3c2=O)C[C@H](OCCCCO)O1`, the inhibition is -2.15%.

In the case of `CCCCC[C@@H]1C=C(C(=O)OCC)[C@H](c2ccccc2)N1S(=O)(=O)c1ccc(C)cc1`, the inhibition was 7.33%.

Take `COc1ccc(OC)c(C2C3=C(N=c4s/c(=C\c5cccc(O)c5)c(=O)n42)c2ccccc2CC3)c1` (stereo not given): the inhibition was -14.9%.

As a reminder, the inhibition is the relative decrease from the control value, in per cent.
